Source: PubChem BioAssay (NCI)
About 83,000 compounds went through this panel and 20% of them were active in at least one assay; those are over-represented in the sample as a whole.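 Plates (96-well) were seeded with cells, treated with compound at one concentration, and incubated for 48 hours before percent growth was determined.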 The source made the active and inactive calls. How the source made its calls: active means growth percent below 10; inactive means the rest.

Experiments:
Experiment in all cases: NCI-60 one-dose screen, 48 h (100 = growth as untreated, 0 = no growth, -100 = all killed)
Settings in all cases: 10 µM unless noted
[1] = system: T-47D breast
[2] = system: BT-549 breast
[3] = system: MDA-MB-435 melanoma
[4] = system: SW-620 colon
[5] = system: MCF7 breast
[6] = system: HCT-116 colon
[7] = system: HCC-2998 colon
[8] = system: KM12 colon

Measured: growth

S=C(Nc1ccc(-c2nc(N3CCOCC3)c3cccn3n2)cc1)Nc1cccnc1
active: [1] -4.82%
inactive: [2] 32.8% | [3] 31.8% | [4] 46.7% | [5] 20.4% | [6] 17.3% | [7] 32.9% | [8] 28.1%

Cc1c(-n2nnc(-c3nc4ccccc4s3)c2N)c(=O)n(-c2ccccc2)n1C
inactive: [1] 94.6% | [2] 107% | [3] 114% | [4] 106% | [5] 90.6% | [6] 103% | [7] 95.4% | [8] 106%

C=CCc1c(O)c(C(=O)/C=C/c2ccc(Cl)cc2)c(OC)c2ccoc12
inactive: [1] 39.9% | [2] 47.8% | [3] 18.2% | [4] 37.3% | [5] 21.4% | [6] 17.2% | [7] 63.3% | [8] 41.1%

O=c1oc2c(cnc3ccccc32)cc1-c1ccsc1
inactive: [1] 85.9% | [2] 100% | [3] 102% | [4] 96.8% | [5] 33.2% | [6] 99.7% | [7] 123% | [8] 94%

Cc1ccccc1Cn1cnc2ccc(-c3cc(NC(=O)c4ccc(NC5CCN(C)CC5)cc4)n[nH]3)cc21
inactive: [1] 92.2% | [2] 68.2% | [3] 61% | [4] 93.1% | [5] 77.1% | [6] 48.8% | [7] 90.5% | [8] 39.6%

COc1cccc(/C=C/C(=O)c2cc3c(N)c(C(=O)Nc4ccccc4)sc3nc2C)c1
inactive: [1] 33% | [2] 30.3% | [6] 14.9% | [8] 17.6%
active: [3] -6.91% | [4] 0.132% | [5] 7.88% | [7] -37%

CO[C@]12C=C/C(=C(/C(=O)OCc3cccnc3)C(=O)CCCCCCCC[C@@]3(OC)C=C/C(=C(/C(=O)OCc4cccnc4)C(=O)CCCCCCCC1)O3)O2
inactive: [1] 38.4% | [4] 13.8% | [5] 18.5%
active: [2] -24.7% | [3] -11.8% | [6] -35.5% | [7] -79.2% | [8] -70.4%

Cc1ccc(-c2nc(N3CCNCC3)c3oc(-c4ccccc4)nc3n2)cc1
inactive: [2] 85.1%
active: [1] -57.8% | [3] -81% | [4] -55.1% | [5] -74.6% | [6] -71% | [7] -61.1% | [8] -89.1%

O=C1c2cccnc2C(=O)c2c1c(C(=O)NCCn1ccnc1)c1ccccn21
active: [3] -84.2% | [5] 0.25% | [6] -8.04%
inactive: [1] 24.2% | [2] 45.8% | [4] 12.9% | [7] 22.4% | [8] 31.3%

CCNC(=O)c1[nH]cc(-c2ccccc2)c1-c1cc(OC)c2c(c1OC)OCO2
inactive: [1] 87% | [2] 98.4% | [3] 103% | [4] 97.6% | [5] 101% | [6] 90.7% | [7] 104% | [8] 121%

COc1ccc(-c2nn(-c3ccccc3)cc2/C=C2/SC(=S)N(C)C2=O)cc1
inactive: [1] 35.1% | [2] 102% | [3] 84.9% | [4] 66.8% | [5] 75.3% | [6] 31% | [7] 98.9% | [8] 98.4%

O=C1COCCN1c1ccc(Nc2nc(Cl)nc(OCc3cn(Cc4ccccc4)nn3)n2)cc1
inactive: [1] 68.6% | [2] 90.3% | [3] 96.2% | [4] 88.6% | [5] 62.4% | [6] 91.9% | [7] 63.7% | [8] 90.5%

O=C(CCc1nnc(Cn2cnc3nc[nH]c3c2=O)o1)c1nc2ncccc2[nH]1
inactive: [1] 94.5% | [2] 95.9% | [3] 99.5% | [4] 96% | [5] 97.2% | [6] 97.3% | [7] 105% | [8] 105%

COc1ccc(-c2csc(N(C(=O)N3CCN(c4cc5c(cc4F)c(=O)c(C(=O)O)cn5C4CC4)CC3)c3ccccc3)n2)cc1
active: [2] -4.67% | [5] 8.74% | [6] 6.33% | [8] 5.96%
inactive: [1] 17.1% | [3] 16.9% | [4] 17.4% | [7] 24.1%

O=C1/C(=C/c2ccc(F)cc2)COc2ccc(O)cc21
active: [5] 7.92%
inactive: [1] 86.6% | [2] 78.2% | [3] 62.9% | [4] 26% | [6] 23.6% | [7] 90% | [8] 45.9%

CCCCN[C@H]1CC[C@@]2(C)[C@@H](CC[C@@]3(C)[C@H]2[C@H](O)C[C@H]2/C(=C(\CCC=C(C)C)C(=O)OC)[C@@H](OC(C)=O)C[C@@]23C)[C@@H]1C
inactive: [1] 105% | [2] 93.5% | [3] 98% | [4] 95.9% | [5] 90.8% | [6] 102% | [7] 99.3% | [8] 104%

CN1CCN(C(=O)c2ccc(NC(=O)Nc3ccc(-c4nc(N5CCOCC5)c5cccn5n4)cc3)cc2)CC1
active: [1] -34.3% | [2] -9.61% | [3] 0.865% | [5] 5.32% | [6] 7.02% | [7] 5.54% | [8] 9.01%
inactive: [4] 11%

CC1(C)CC[C@]2(c3nnc(-c4ccncc4)o3)CC[C@H]3C(=CC[C@H]4[C@@]3(C)CC[C@H]3C(C)(C)C(=O)CC[C@]43C)[C@@H]2C1
inactive: [1] 67.4% | [2] 88.1% | [3] 78.2% | [4] 59% | [5] 53.5% | [6] 29% | [7] 75.3% | [8] 70%

COc1ccc(CC(C#N)c2cc3ccccc3[nH]2)cc1 (stereo not drawn)
inactive: [1] 85.5% | [2] 92.8% | [3] 82.2% | [4] 93.6% | [5] 94% | [6] 92.3% | [7] 87.5% | [8] 84.7%

Cc1nc(N2CCOCC2)sc1S(N)(=O)=O
inactive: [1] 93% | [2] 98.1% | [3] 105% | [4] 91.5% | [5] 93.5% | [6] 103% | [7] 104% | [8] 94.1%

CN(C)CCNc1nc2c3cc(Cl)ccc3nn2c2ccccc12
inactive: [1] 86.6% | [2] 73% | [3] 65.3% | [4] 23.7% | [5] 35.3% | [6] 22.9% | [7] 56.3% | [8] 39.5%

O=C(c1ccc(-c2nc(CSc3nc4ccccc4s3)no2)cc1)N1CCSCC1
inactive: [1] 11.1% | [2] 67.7% | [3] 70.6% | [4] 82.4% | [5] 72.5% | [6] 49.8% | [7] 94.9% | [8] 57.7%

Cc1ccc(C(C(N)=O)C(C(N)=O)c2ccccc2)cc1 (stereo not drawn)
inactive: [1] 112% | [2] 113% | [3] 109% | [4] 105% | [5] 112% | [6] 101% | [7] 112% | [8] 105%

C=C1C(=O)O[C@H]2[C@H]1CC/C(COC(=O)NCc1cc[nH]c1)=C\CC[C@@]1(C)O[C@@H]21
inactive: [1] 69.5% | [2] 55.6% | [3] 34.2% | [4] 21.6% | [5] 34.8% | [6] 36.1% | [7] 95% | [8] 78.2%

Brc1ccc(-n2cc(-c3nn[nH]n3)c(-c3cccs3)n2)cc1
inactive: [1] 95.6% | [2] 95.3% | [3] 106% | [4] 102% | [5] 90.1% | [6] 91.5% | [7] 105% | [8] 103%

COc1ccc(C/C(C)=C(/c2ccc(OCCN3CCCCC3)cc2)c2ccc(OC(=O)NCc3ccccc3)cc2)cc1
active: [1] -82.3% | [2] -76.4% | [3] -95.4% | [4] -83.5% | [5] -84.6% | [6] -90.3% | [7] -92.5% | [8] -81.2%

Nc1nc2c([nH]1)c1[nH]c3ccccc3c1c1[nH]c3ccccc3c21
active: [3] 1.06% | [4] -31.5% | [6] -47.9% | [7] -70.6%
inactive: [1] 32.4% | [2] 64.6% | [5] 13.6% | [8] 39.5%

O=C(Nn1c2c(sc1=NCc1ccccc1)C(=O)c1ccccc1C2=O)c1cc2ccc1CCc1ccc(cc1)CC2
active: [3] -85.5%
inactive: [1] 35.1% | [2] 77.3% | [4] 77.5% | [5] 40% | [6] 55.9% | [7] 101% | [8] 74.8%

CC1=NN(c2nc(SCC(=O)Nc3nc4ccc(C)cc4s3)nc(-c3ccccc3)c2C#N)C(=O)C1
inactive: [1] 91.3% | [2] 95.5% | [3] 103% | [4] 102% | [5] 96.8% | [6] 101% | [7] 104% | [8] 101%

COc1ccc2cc(-c3ccc(NC(C)=O)c(=O)o3)ccc2c1
inactive: [1] 87.3% | [2] 101% | [3] 107% | [4] 96.6% | [5] 89.9% | [6] 90.3% | [7] 102% | [8] 97%

CN1CCN(c2ccc(NC(=O)c3cncnc3Nc3ccc(OCc4ccccn4)c(Cl)c3)cc2)CC1
inactive: [1] 53.7% | [2] 77.9% | [5] 26.5% | [7] 67.4% | [8] 49.3%
active: [3] -60.2% | [4] 4.15% | [6] -48%
